# Experimental data taken from paper PMC7862700, “An all-to-all approach to the identification of sequence-specific readers for epigenetic DNA modifications on cytosine”.
# How the values were obtained:
# Test in all cases: DAPPL (digital affinity profiling via proximity ligation, sequencing); 10 mM Tris-HCl pH 7.5, 50 mM NaCl, 1 mM DTT, 4% glycerol, room temperature, 30 min; GST-TFs on glutathione beads, 16-mer random dsDNA library, 0.1% formaldehyde crosslink after washing; high values mean tight binding
# Settings in all cases: protein: recombinant; tags: N-terminal GST; dsDNA, one strand shown
# FLI1 = target: T1, FLI1 (Homo sapiens, UniProt Q01543 1-452)
# T1 sequence: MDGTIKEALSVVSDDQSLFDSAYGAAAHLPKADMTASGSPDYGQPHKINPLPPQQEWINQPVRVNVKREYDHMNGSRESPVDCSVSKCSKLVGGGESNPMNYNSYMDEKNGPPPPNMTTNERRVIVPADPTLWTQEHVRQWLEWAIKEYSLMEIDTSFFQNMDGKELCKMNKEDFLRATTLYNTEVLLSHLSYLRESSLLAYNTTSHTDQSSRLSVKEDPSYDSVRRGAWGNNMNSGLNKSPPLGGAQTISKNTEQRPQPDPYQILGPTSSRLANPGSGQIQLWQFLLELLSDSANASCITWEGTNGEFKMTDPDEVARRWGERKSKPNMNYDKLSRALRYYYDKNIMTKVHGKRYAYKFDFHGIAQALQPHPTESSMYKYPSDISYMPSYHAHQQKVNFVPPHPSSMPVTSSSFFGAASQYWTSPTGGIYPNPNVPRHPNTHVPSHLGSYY
# Summary of the method: (§1)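 Pools were built from human transcription factors expressed in yeast as GST fusions, captured on glutathione beads and DNA-barcoded, along with a tag-only sample. Incubation with 200 nmole of a 16-mer random double-stranded DNA library lasted 30 min at room temperature in Tris/NaCl/DTT/glycerol buffer, and was followed by washing, 0.1% formaldehyde crosslinking, proximity ligation, PCR amplification and Illumina NextSeq500 sequencing. Binding signal is the quotient of each hexamer's read frequency for a factor and its frequency for the tag-only sample.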
# ELK1 = target: T2, ELK1 (Homo sapiens, UniProt P19419 1-428)
# T2 sequence: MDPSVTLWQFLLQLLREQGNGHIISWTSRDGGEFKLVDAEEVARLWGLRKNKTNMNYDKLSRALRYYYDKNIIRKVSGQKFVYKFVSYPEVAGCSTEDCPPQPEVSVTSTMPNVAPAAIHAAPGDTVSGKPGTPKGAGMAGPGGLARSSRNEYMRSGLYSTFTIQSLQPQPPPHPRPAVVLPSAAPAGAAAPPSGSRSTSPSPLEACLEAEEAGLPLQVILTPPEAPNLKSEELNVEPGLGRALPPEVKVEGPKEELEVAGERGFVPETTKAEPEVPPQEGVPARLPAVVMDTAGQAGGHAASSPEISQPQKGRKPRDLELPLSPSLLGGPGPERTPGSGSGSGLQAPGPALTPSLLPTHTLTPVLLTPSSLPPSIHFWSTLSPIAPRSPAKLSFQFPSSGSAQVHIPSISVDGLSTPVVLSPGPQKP
# Summary of the method: as §1
# GABPA = target: T3, GABPA (Homo sapiens, UniProt Q06546 1-454)
# T3 sequence: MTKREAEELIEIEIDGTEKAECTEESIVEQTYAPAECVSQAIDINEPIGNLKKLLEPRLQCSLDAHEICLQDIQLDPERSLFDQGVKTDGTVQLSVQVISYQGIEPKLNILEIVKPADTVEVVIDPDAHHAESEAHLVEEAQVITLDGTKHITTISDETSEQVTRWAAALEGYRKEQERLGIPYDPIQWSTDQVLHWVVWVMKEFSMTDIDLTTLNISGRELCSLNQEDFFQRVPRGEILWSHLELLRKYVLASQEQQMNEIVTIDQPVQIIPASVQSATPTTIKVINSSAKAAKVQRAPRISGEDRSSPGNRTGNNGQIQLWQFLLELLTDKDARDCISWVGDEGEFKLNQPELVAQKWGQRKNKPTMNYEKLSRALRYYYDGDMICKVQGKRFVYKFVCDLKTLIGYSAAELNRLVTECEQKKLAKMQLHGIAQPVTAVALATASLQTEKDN
# Summary of the method: as §1
# ERG = target: T4, ERG (Homo sapiens, UniProt P11308 1-479)
# T4 sequence: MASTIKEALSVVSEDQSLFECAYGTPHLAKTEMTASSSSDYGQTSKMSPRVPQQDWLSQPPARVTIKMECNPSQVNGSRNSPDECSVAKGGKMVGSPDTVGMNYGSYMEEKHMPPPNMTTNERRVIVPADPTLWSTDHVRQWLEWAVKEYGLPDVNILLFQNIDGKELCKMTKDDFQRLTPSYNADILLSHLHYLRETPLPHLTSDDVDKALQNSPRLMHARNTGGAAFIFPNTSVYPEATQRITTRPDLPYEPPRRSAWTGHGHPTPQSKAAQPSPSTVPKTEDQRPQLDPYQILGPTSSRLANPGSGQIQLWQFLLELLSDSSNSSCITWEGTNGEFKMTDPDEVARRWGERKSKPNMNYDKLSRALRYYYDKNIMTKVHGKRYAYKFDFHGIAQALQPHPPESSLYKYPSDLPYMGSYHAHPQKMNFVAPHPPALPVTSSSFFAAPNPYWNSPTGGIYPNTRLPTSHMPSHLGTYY
# Summary of the method: as §1
# ELF1 = ELF1 (Homo sapiens, UniProt P32519 1-619)
# Summary of the method: as §1
# SPIB = SPIB (Homo sapiens, UniProt Q01892 1-262)
# Summary of the method: as §1
# ETV5 = ETV5 (Homo sapiens, UniProt P41161 1-510)
# Summary of the method: as §1
# ETV2 = target: T5, ETV2 (Homo sapiens, UniProt O00321 1-342)
# T5 sequence: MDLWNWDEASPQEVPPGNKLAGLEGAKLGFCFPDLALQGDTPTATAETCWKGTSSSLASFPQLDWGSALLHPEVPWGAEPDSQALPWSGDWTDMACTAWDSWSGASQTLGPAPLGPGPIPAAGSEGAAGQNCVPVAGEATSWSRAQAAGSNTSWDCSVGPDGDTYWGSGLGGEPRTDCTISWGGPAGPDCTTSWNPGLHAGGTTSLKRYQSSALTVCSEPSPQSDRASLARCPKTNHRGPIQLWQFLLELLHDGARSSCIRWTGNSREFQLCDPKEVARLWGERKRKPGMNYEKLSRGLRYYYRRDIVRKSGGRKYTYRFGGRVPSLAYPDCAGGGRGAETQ
# Summary of the method: as §1
# ETV1 = ETV1 (Homo sapiens, UniProt P50549 1-477)
# Summary of the method: as §1
# ERF = target: T6, ERF (Homo sapiens, UniProt P50548 1-548)
# T6 sequence: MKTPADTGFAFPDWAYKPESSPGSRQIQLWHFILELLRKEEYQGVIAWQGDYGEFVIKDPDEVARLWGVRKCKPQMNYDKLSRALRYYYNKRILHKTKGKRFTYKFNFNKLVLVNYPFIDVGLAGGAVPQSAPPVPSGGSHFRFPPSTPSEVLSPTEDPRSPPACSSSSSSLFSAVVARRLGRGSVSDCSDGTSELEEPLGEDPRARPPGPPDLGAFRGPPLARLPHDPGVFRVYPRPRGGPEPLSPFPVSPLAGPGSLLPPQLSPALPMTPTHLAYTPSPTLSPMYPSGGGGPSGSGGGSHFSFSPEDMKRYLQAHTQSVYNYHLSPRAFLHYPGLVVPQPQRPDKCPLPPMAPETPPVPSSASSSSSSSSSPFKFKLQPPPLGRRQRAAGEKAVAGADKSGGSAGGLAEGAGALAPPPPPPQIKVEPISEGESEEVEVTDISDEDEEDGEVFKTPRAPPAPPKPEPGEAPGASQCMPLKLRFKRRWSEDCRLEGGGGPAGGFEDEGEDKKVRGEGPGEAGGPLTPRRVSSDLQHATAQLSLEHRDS
# Summary of the method: as §1
# ETS2 = target: T7, ETS2 (Homo sapiens, UniProt P15036 1-469)
# T7 sequence: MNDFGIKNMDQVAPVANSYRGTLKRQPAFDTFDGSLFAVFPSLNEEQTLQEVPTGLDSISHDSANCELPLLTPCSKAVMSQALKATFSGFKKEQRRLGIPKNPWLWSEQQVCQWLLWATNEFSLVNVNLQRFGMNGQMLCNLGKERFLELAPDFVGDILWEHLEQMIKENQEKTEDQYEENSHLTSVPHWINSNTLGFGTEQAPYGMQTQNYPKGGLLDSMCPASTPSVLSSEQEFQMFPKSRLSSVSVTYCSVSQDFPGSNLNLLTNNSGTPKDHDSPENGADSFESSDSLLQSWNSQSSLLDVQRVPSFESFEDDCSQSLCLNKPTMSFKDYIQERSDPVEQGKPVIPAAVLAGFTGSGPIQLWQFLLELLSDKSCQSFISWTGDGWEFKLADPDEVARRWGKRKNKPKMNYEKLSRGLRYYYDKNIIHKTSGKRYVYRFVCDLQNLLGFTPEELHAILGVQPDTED
# Summary of the method: as §1
# ETV7 = target: T8, ETV7 (Homo sapiens, UniProt Q9Y603 1-341)
# T8 sequence: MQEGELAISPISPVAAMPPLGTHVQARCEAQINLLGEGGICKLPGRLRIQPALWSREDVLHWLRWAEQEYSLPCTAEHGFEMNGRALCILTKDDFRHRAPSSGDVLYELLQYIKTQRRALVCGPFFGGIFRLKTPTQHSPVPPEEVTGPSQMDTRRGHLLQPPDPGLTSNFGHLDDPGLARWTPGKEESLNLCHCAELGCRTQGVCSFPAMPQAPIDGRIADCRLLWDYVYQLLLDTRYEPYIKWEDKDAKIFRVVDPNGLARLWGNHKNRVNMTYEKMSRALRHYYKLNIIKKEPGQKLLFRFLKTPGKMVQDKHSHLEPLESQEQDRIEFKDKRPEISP
# Summary of the method: as §1
# Chain of ETV1 (P50549 whole entry): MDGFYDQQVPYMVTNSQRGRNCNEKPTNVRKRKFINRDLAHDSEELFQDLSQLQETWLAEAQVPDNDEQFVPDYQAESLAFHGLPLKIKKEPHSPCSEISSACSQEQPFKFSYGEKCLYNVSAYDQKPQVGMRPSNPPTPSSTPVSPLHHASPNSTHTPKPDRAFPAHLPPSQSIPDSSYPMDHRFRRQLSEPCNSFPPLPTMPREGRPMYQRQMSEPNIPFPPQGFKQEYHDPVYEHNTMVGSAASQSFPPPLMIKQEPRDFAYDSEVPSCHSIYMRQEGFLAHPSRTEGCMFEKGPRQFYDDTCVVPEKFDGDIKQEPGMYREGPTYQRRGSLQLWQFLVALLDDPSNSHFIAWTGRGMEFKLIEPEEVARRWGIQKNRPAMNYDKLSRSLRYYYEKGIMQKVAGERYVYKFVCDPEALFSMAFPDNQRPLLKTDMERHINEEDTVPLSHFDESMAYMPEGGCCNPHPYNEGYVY
# Chain of ETV5 (P41161 whole entry): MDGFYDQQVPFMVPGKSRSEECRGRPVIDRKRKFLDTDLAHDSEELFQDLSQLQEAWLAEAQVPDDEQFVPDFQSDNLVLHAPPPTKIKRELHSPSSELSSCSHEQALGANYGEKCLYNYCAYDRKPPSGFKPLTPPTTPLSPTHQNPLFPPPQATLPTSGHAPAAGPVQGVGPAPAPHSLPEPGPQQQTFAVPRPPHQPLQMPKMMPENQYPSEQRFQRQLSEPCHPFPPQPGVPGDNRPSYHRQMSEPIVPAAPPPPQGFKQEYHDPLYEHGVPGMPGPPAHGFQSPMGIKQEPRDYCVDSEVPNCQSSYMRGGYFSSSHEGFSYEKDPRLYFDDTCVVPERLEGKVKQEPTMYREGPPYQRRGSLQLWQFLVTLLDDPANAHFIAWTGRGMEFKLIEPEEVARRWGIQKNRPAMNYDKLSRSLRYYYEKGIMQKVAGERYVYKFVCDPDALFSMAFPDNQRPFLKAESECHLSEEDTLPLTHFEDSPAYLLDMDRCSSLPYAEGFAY
# Chain of ELF1 (P32519 whole entry): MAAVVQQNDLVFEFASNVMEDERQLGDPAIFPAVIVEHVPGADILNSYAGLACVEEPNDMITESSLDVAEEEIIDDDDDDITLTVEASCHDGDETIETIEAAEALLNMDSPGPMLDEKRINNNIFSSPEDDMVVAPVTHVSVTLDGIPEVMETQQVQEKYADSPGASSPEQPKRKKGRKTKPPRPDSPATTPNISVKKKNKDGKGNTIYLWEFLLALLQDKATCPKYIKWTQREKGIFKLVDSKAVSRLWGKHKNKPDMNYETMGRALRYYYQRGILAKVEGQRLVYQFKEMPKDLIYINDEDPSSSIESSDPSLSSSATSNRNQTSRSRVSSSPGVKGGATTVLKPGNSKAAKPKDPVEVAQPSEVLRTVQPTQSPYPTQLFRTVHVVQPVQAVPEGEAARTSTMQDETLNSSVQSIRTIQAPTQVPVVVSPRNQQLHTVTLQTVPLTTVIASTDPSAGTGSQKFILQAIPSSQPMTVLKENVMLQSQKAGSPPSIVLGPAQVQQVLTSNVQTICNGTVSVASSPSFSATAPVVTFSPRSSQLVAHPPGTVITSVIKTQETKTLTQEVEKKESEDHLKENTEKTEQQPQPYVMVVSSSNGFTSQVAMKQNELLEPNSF
# Chain of SPIB (Q01892 whole entry): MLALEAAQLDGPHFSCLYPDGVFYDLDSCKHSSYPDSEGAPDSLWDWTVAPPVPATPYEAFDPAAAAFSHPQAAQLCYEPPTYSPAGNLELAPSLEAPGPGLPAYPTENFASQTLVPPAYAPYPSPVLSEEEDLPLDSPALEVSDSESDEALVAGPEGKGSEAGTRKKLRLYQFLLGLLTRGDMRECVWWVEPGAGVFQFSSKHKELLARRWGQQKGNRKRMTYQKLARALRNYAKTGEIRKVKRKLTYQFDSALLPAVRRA
sequence,measurement,setting,value
TGGTGG,binding signal,FLI1,"1.11 fold enrichment (6-mer frequency, TF over GST control)"
same,binding signal,ELK1,"1.01 fold enrichment (6-mer frequency, TF over GST control)"
same,binding signal,GABPA,"1.12 fold enrichment (6-mer frequency, TF over GST control)"
same,binding signal,ERG,"1.1 fold enrichment (6-mer frequency, TF over GST control)"
same,binding signal,ELF1,"1.03 fold enrichment (6-mer frequency, TF over GST control)"
same,binding signal,SPIB,"1.05 fold enrichment (6-mer frequency, TF over GST control)"
same,binding signal,ETV5,"1.03 fold enrichment (6-mer frequency, TF over GST control)"
same,binding signal,ETV2,"1.03 fold enrichment (6-mer frequency, TF over GST control)"
same,binding signal,ETV1,"1.04 fold enrichment (6-mer frequency, TF over GST control)"
same,binding signal,ERF,"1.1 fold enrichment (6-mer frequency, TF over GST control)"
same,binding signal,ETS2,"1.08 fold enrichment (6-mer frequency, TF over GST control)"
same,binding signal,ETV7,"1.09 fold enrichment (6-mer frequency, TF over GST control)"
